# Measurements taken from PubChem BioAssay (NCI).
# Compounds without any hit were thinned out: in the full panel of roughly 83,000, 20% have a hit.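 96-well plates, one dose, 48 hours. Percent growth reported; active if below 10.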 Unmarked numbers belong to inactive results. Activity calls are given as the source filed them.
# Columns and labels:
# Assay in all cases: NCI-60 one-dose screen, 48 h (100 = growth as untreated, 0 = no growth, -100 = all killed)
# [1] = test system: NCI-H23 lung; conditions: 10 µM unless noted
# [2] = test system: NCI-H226 lung; conditions: 10 µM unless noted
# [3] = test system: NCI-H322M lung; conditions: 10 µM unless noted
# [4] = test system: HOP-62 NSCLC; conditions: 10 µM unless noted
# [5] = test system: NCI-H460 lung; conditions: 10 µM unless noted
# [6] = test system: 786-0 renal; conditions: 10 µM unless noted
# [7] = test system: MDA-MB-231 breast; conditions: 10 µM unless noted
# [8] = test system: SF-268 CNS; conditions: 10 µM unless noted
# [9] = test system: SF-539 CNS; conditions: 10 µM unless noted
# [10] = test system: M14 melanoma; conditions: 10 µM unless noted
# [11] = test system: HCT-15 colon; conditions: 10 µM
# [12] = test system: U251 CNS; conditions: 10 µM unless noted
# [13] = test system: UO-31 renal; conditions: 10 µM unless noted
# [14] = test system: SK-OV-3 ovarian; conditions: 10 µM unless noted
# [15] = test system: OVCAR-3 ovarian; conditions: 10 µM unless noted
# [16] = test system: MDA-MB-435 melanoma; conditions: 10 µM unless noted
# [17] = test system: SW-620 colon; conditions: 10 µM unless noted
# [18] = test system: MCF7 breast; conditions: 10 µM unless noted
# [19] = test system: HCT-116 colon; conditions: 10 µM unless noted
# [20] = test system: KM12 colon; conditions: 10 µM unless noted
SMILES,growth [1] [%],growth [2] [%],growth [3] [%],growth [4] [%],growth [5],growth [6] [%],growth [7],growth [8] [%],growth [9],growth [10],growth [11],growth [12] [%],growth [13],growth [14] [%],growth [15],growth [16],growth [17],growth [18],growth [19],growth [20]
CC(=O)C1C(=O)N(C)C(=O)N(C)C1=O,121,95.4,107,98.6,102%,107,117%,113,92%,110%,93.4%,96.1,96.1%,115,112%,94.4%,103%,99.7%,106%,107%
Cc1cc(C)nc(C)c1.[Cl][Hg][Cl],98.9,120,91.5,102,101%,104,118%,102,103%,97.3%,101%,91.6,95.5%,110,108%,83.9%,105%,82.7%,108%,96.2%
S=P(NC1CCCCC1)(N1CC1)N1CC1,110,113,113,101,82.8%,101,104%,98.6,107%,105%,108%,101,94.1%,131,112%,110%,96.5%,89%,93.3%,110%
COC(C)(C)CCC[C@H](C)C/C=C/C(C)=C/C(=O)OC(C)C,78.7,103,108,107,109%,85.8,102%,103,118%,100%,101%,95.9,84.9%,92,111%,97.4%,105%,,83.6%,107%
CCCCNCCc1ccccn1,99.9,110,113,107,107%,97.6,114%,107,109%,99.6%,102%,,88.4%,119,106%,109%,103%,92.1%,102%,102%
CCC1([N+](=O)[O-])COP(=O)(NCc2cccnc2)OC1 (stereo not drawn),115,99.9,111,103,104%,96.4,111%,106,106%,109%,104%,107,91.1%,94.4,113%,117%,105%,115%,103%,103%
O=C(O)c1nn(Cc2ccc(Cl)cc2)c2ccccc12,105,101,127,108,105%,108,107%,109,102%,107%,102%,100,95.7%,113,132%,116%,105%,99.7%,103%,109%
COc1ccc(OC)c(/C=C(/C)[N+](=O)[O-])c1,53.8,94.3,98,38.9,33.1%,90.9,68.4%,65.3,84.4%,47%,-33.1% (active),26.7,-46.3% (active),125,-11.3% (active),23.1%,-77% (active),6.58% (active),-91.4% (active),26.5%
CC(N)Cc1ccc(O)cc1 (stereo not drawn),108,99.2,95.5,111,109%,98.6,106%,99.4,117%,99.9%,113%,106,79.3%,105,108%,106%,103%,100%,100%,107%
CC1(C)N=C(N)N=C(N)N1c1ccc(OCCCCOc2ccc(S(=O)(=O)F)cc2)c(Cl)c1,20,29.6,23.2,28.3,4.24% (active),20.6,38.3%,17.9,12.2%,19%,32.8%,12,67.7%,43.3,28.4%,16.8%,13%,9.19% (active),11.2%,9.69% (active)
ClCCN(CCCl)c1nc(Cl)c(C2CC(c3ccc(Cl)cc3)=NN2c2cc(Cl)cc(Cl)c2)s1 (stereo not drawn),94.1,99.9,102,98.4,101%,103,107%,102,118%,95.8%,105%,98.6,91.3%,87.1,108%,103%,99.2%,95.1%,85.8%,108%
COc1cc(/C=C\c2cc(OC)c(OC)c(OC)c2)cc(N/C=C\C(=O)c2ccc(OC(F)(F)F)cc2)c1OC,26.2,54.4,42.4,23.8,4.92% (active),34.3,-16.9% (active),41.7,-31.5% (active),-4.87% (active),9.36% (active),14.8,32.9%,19.9,-8.54% (active),-42.2% (active),26.3%,17.2%,8.14% (active),16.6%
c1ccc2nc(OCCN3CC3)ccc2c1,74.2,83.1,94,76.8,72.3%,84.2,75%,96.6,97.5%,86.5%,86.5%,85.1,59.4%,96.7,74.3%,83.3%,64.8%,71.4%,25%,80.3%
O=C1NC(=O)C(Cc2ccccc2)(Cc2ccccc2)C(=O)N1,111,105,111,95.8,110%,98.6,98.9%,109,110%,103%,108%,102,78.7%,89.2,119%,113%,107%,94.8%,107%,105%
O=CC(Br)C(Br)c1ccccc1 (stereo not drawn),104,97.7,103,107,102%,106,96.5%,95.7,94%,91.8%,78.1%,102,74.1%,109,33.3%,99.3%,19.5%,44.1%,2.83% (active),96.1%
C1CNC2CCCC2C1 (stereo not drawn),108,98.1,104,102,108%,105,118%,104,102%,107%,99.2%,105,82.5%,108,107%,105%,103%,99.7%,108%,97%
CCN(CC)c1ccc(C=C2C(=O)NC(=S)NC2=O)cc1,93.4,85.5,104,98.1,104%,96.7,93.7%,80.1,97.4%,102%,77.5%,77,76.1%,94.1,80.6%,98.1%,77.9%,60.3%,93.9%,96.8%
C=CCN1C(=O)C(CC)(CCC(C)C)C(=O)NC1=S (stereo not drawn),105,104,106,113,105%,97.7,108%,109,111%,107%,105%,97.3,86.4%,100,113%,101%,104%,107%,105%,108%
